Source: PubChem BioAssay (EPA / NIEHS)
Inconclusive results are not listed. Active and inactive are the calls of the source. The calls were made as follows: active = hit-call score of the fitted dose curve at least 0.9, where 1 is the maximum; inconclusive = response in the unintended direction; inactive = score below 0.9.

The compounds below were run on HMG-CoA synthase (HMGCS2), HMGCS2 (gene 3158) (assay: CLD_HMGCS2_24hr: CellzDirect (CLD) Gene Expression Assay for HMG-CoA synthase (HMGCS2) at 24 hours (AID 2283691)).
Experimental: CLD_24hr is a cell-based, multiplexed-readout assay that uses hepatocyte, a human liver primary cell, with measurements taken at 24 hours after chemical dosing in a 96-well plate.CLD_HMGCS2_24hr is one of 16 assay component(s) measured or calculated from the CLD_24hr assay. It is designed to make measurements of mRNA induction, a form of inducible reporter, as detected with chemiluminescence signals by Quantitative Nuclease Protection Assay (qNPA) technology.Data from the assay component CLD_HMGCS2_24hr was analyzed at the endpoint, CLD_HMGCS2_24hr, in the positive analysis fitting direction relative to DMSO as the negative control and baseline of activity. Using a type of inducible reporter, gain-of-signal activity can be used to understand changes in the reporter gene as they relate to the gene HMGCS2. Furthermore, this assay endpoint can be referred to as a primary readout. To generalize the intended target to other relatable targets, this assay endpoint is annotated to the lyase intended target family, where subfamily is HMG-CoA synthase.
Human hepatocyte cultures were treated daily for two consecutive days with fresh dosing solutions containing appropriate concentrations of the 320 ToxCast chemicals (chemical identities were blinded to CellzDirect and other ToxCast collaborators), vehicle control (0.2% DMSO), and positive control inducers as summarized in Table 1. Due to the large number of treatment groups and chemicals examined, the ToxCast chemicals were divided into two groups (spanning two independent cultures of hepatocytes from separate donor preparations (Hu778: ToxCast plates 1 and 2; Hu776: ToxCast plates 3 and 4). Each preparation of human hepatocyte cultures was treated with respective vehicle control, medium only control, set of six positive controls/reference chemicals for the five hepatic receptor pathways, and a subset of eight of the ToxCast chemicals (indoxacarb, pyrithiobac-sodium, norflurazon, cyhalofop-butyl, methomyl, thiram, acetochlor, and propiconazole). These replicate data, coupled with internal replicates designed within the blinded ToxCast chemical library, provided additional data to evaluate interindividual differences between hepatocyte preparations and their potential impact on chemical profiles.Cell morphology and integrity were evaluated using phase-contrast microscopy as an indicator of hepatocyte cell health (Tyson & Green, 1987). Cultures for each treatment group (i.e., media, vehicle [0.2% DMSO], positive control inducers [multiple concentrations], and the ToxCast chemicals [multiple concentrations]) were observed and cell morphology was assessed relative to vehicle control cultures at each harvest time point (0, 6, 24, or 48 h). […] Images were evaluated at the conclusion of the study to assess changes in cell integrity and account for the effects of chemical exposure on uncharacteristic changes in concentration-dependent gene expression profiles. The results from these determinations of apparent cytotoxicity were annotated (yes/no) alongside the corresponding qNPA data for reference.At the conclusion of each treatment period, hepatocyte cultures (96-well) were washed with 1 volume of HBSS, lysed by addition of 25 ul ArrayPlate lysis buffer (HTG, Tucson, AZ), and 70 ul/well of Denaturation Oil, denatured by incubation at 95C for 10 min, and frozen at approximately -70C until analysis by nuclease protection assay (qNPA) (Roberts et al., 2007). For qNPA analysis, cell lysates were thawed at 50C for approximately 30 min, qNPA probes were added, and samples were incubated at 95C for 10 min to begin the detection process by denaturing the target RNA, dissociating the duplexes and secondary structure hybridization. At the conclusion of the hybridization period, S1 nuclease reagent was added to each sample to digest all nonprotected nucleotides at 50C for 60-90 min. […]

Which outcome does the source give for `CCc1cnc(C2=NC(C)(C(C)C)C(=O)N2)c(C(=O)O)c1` (stereo not given) here?
The outcome was “inactive”.

`CCOP(=S)(OCC)SCCSCC` was tested. Which outcome did it give?
The outcome was “inactive”.

With `CC(COc1ccc(Oc2ccccc2)cc1)Oc1ccccn1` (stereo not given) as the compound, how does the outcome read?
Its outcome is “inactive”.

`COP(=O)(OC)C(O)C(Cl)(Cl)Cl` (stereo not given) was tested. Which outcome did it give?
Its outcome is “inactive”.

With `CCCCOC(=O)c1ccccc1C(=O)O` as the compound, how does the outcome read?
Its outcome is “inactive”.

`CN(C)[C@@H]1C(=O)C(C(N)=O)=C(O)[C@@]2(O)C(=O)C3=C(O)c4c(O)cccc4[C@@](C)(O)[C@H]3[C@H](O)[C@@H]12` was tested. Which outcome did it give?
The outcome was “inactive”.

With `CCOP(=S)(OCC)OC(Cl)C(Cl)(Cl)Cl` (stereo not given) as the compound, how does the outcome read?
Its outcome is “inactive”.

How did the outcome turn out when `CC[C@H](C)[C@H]1O[C@]2(C=C[C@@H]1C)C[C@@H]1C[C@@H](C/C=C(\C)[C@@H](O[C@H]3C[C@H](OC)[C@@H](O[C@H]4C[C@H](OC)[C@@H](NC)[C@H](C)O4)[C@H](C)O3)[C@@H](C)/C=C/C=C3\CO[C@@H]4[C@H](O)C(C)=C[C@@H](C(=O)O1)[C@]34O)O2` was run?
The outcome was “inactive”.

How did the outcome turn out when `CCCSP(=O)(OCC)SCCC` was run?
The outcome was “inactive”.

For `CC(Oc1cccc(Cl)c1)C(=O)O` (stereo not given), which outcome is on record?
Its outcome is “inactive”.

With `O=c1ccc(=O)[nH][nH]1` as the compound, how does the outcome read?
Its outcome is “inactive”.

`C[N+]1(C)CCCCC1` was tested. Which outcome did it give?
Its outcome is “inactive”.

How did the outcome turn out when `CC1=NNC(=O)N(/N=C/c2cccnc2)C1` was run?
Its outcome is “inactive”.

With `CC(=NC#N)N(C)Cc1ccc(Cl)nc1` as the compound, how does the outcome read?
The outcome was “inactive”.

With `CCCCOC(=O)[C@@H](C)Oc1ccc(Oc2ccc(C#N)cc2F)cc1` as the compound, how does the outcome read?
Its outcome is “inactive”.

`O=C(O)c1cc(Oc2ccc(C(F)(F)F)cc2Cl)ccc1[N+](=O)[O-]` was tested. Which outcome did it give?
Its outcome is “inactive”.

For `CSC1=N[C@@](C)(c2ccccc2)C(=O)N1Nc1ccccc1`, which outcome is on record?
The outcome was “inactive”.

`COc1cc(OC)nc(Sc2cccc(Cl)c2C(=O)O)n1` was tested. Which outcome did it give?
Its outcome is “inactive”.

`CCOP(=O)(OCC)Oc1cc(C)nc(C(C)C)n1` was tested. Which outcome did it give?
Its outcome is “inactive”.

How did the outcome turn out when `CNC(=O)ON=C(SC)C(=O)N(C)C` was run?
Its outcome is “inactive”.
